SMILES strings stand for the structures. Several values for one entry are separate records, joined by “and”; a condition that tells them apart may be missing. Identical values can stand only once. Compounds without any hit were thinned out: in the full panel of roughly 79,000, 15% have a hit. The source holds several records for some structures; these can differ, active in one and inactive in another. Activity calls are given as the source filed them. Cut-off read from the data, not from the text of the source: active = growth inhibition above about 70%; inactive = the rest.

One experiment can be described thus: NCI Yeast Anticancer Drug Screen. Data for the sgs1 strain (AID 173).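 Note: 0% = growth of vehicle-only control cultures.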 To be noted: S. cerevisiae sgs1 mutant, at 100.0 µM, stronger effect = higher value. Put shortly:
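Vehicle-treated cultures served as reference for growth inhibition of a yeast strain altered in DNA damage repair or cell cycle control after compound exposure.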
With `CNC(=O)OCc1c(COC(=O)NC)c(C)n(-c2ccc(Cl)c(Cl)c2)c1C`, the growth inhibition is 98% (active).

For the compound `COc1ccc2nc(N/N=C/c3sccc3C)cc(C)c2c1`, the growth inhibition was 95% (active).

As for `O=C(O)/C=C\C(=O)NNc1ccc(Br)cc1`, the growth inhibition is 99% (active).

Consider `S=c1[nH]nc(Cc2ccccc2)c(=S)[nH]1`, for which the growth inhibition was 97% (active).

Take `COc1ccc2nc3cccc([N+](=O)[O-])c3c(NCCCO)c2c1`: the growth inhibition is 97% (active).

Take `CCN(CC)CCSc1c2ccccc2nc2cc(NCC(=O)Nc3ccccc3-c3ccccc3NC(=O)CNc3ccc4c(SCCN(CC)CC)c5ccccc5nc4c3)ccc12`: the growth inhibition is 96% (active).

As for `Cc1ccc(N(C=O)c2c([N+](=O)[O-])cc([N+](=O)[O-])c3c2=[N+]([O-])CN=3)cc1`, the growth inhibition was 98% (active).

On to `COc1ccc(C(=O)OCCc2ccccc2)cc1`, for which the growth inhibition was -4% (inactive).

Consider `COc1ccc(C(=O)NCCN(C)C)c2nc3ccccc3cc12`, for which the growth inhibition was 62% (inactive).

With `NCC(O)CSCc1ccc(Cl)cc1` (stereo unspecified), the growth inhibition is 42% (inactive).

With `CN(C)/N=N/c1nc[nH]c1C(N)=O`, the growth inhibition is 98% (active).

In the case of `O=c1[nH]c(=O)n(CCCO)cc1F`, the growth inhibition is -11% (inactive).

Consider `COc1ccc(/C(=N/O)c2ccccc2C2=Nc3ccccc3C(NCc3ccccc3)O2)cc1C` (stereo unspecified), for which the growth inhibition is 95% (active).

Take `CCCC(=O)OC(OC(=O)CCC)c1ccc([N+](=O)[O-])o1`: the growth inhibition was 61% (inactive).

`O=C(/C(=C/c1ccccc1)CBr)c1ccccc1`: the growth inhibition is 99% (active).

In the case of `O=C(Cc1ccccc1F)NC1=C(Cl)C(=O)c2ccccc2C1=O`, the growth inhibition was 58% (inactive).

For `Cc1cccc(N2CCN(C(=O)/C(=C/c3ccccc3)NC(=O)c3ccccc3)CC2)c1`, the growth inhibition is 59% (inactive).

Consider `c1cc(Nc2ccc3c(c2)OCO3)c2cc(C3CCCCC3)ccc2n1`, for which the growth inhibition was 86% (active).

`Cc1ccc2nc(N/N=C/c3ccc(C)s3)cc(C)c2c1`: the growth inhibition was 93% (active).

Take `COc1ccc2cc(CN3CCC(C4CCN(Cc5ccc6cc(OC)ccc6c5)CC4)CC3)ccc2c1`: the growth inhibition was 98% (active).

For the compound `CC(=O)O/N=C/c1c2ccccc2cc2ccccc12`, the growth inhibition was 58% (inactive).

Consider `CC[C@@]1(OC(=O)CN(C)C)C(=O)OCc2c1cc1n(c2=O)Cc2cc3ccccc3nc2-1`, for which the growth inhibition was 96% (active).

Consider `CC1(C)CC(=O)C(C(CC(c2ccccc2)c2cc3c(cc2O)OCO3)C2=C(O)CC(C)(C)CC2=O)=C(O)C1` (stereo unspecified), for which the growth inhibition was 87% (active).

As for `CCOC(=O)C1=C(C)NC(C)=C(C(=O)OCC)C1c1cccc([N+](=O)[O-])c1`, the growth inhibition was 86% (active).

With `Cc1ccc2c(/C=C/c3ccc(N(C)C)cc3)ccnc2c1C`, the growth inhibition was 87% (active).

`O=C1C(Br)=CC(Br)(Br)C=C1Br`: the growth inhibition was 98% (active).

A further experiment can be described thus: NCI Yeast Anticancer Drug Screen. Data for the mlh1 rad18 strain (AID 175). To be noted: S. cerevisiae mlh1 rad18 strain growth inhibition; at 5.0 µM (retest, dose inferred, filed as 0.5); stronger effect = higher value. Put shortly: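 Inhibition values reflect reduced growth of mutant yeast versus vehicle-treated controls following compound exposure; the mutations affect DNA damage repair.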
Turning to `CNC(=O)OCc1c(COC(=O)NC)c(C)n(-c2ccc(Cl)c(Cl)c2)c1C`, the growth inhibition is 39% (inactive).

Take `COc1ccc2nc(N/N=C/c3sccc3C)cc(C)c2c1`: the growth inhibition was -5% (inactive).

For `CCCCCCCCCCCC[N+](C)(C)Cc1ccccc1` (tested in a mixture with another compound), the growth inhibition was 94% (active) and 74% (active) and 78% (active).

As for `CC(C)c1ccc(O)c(=O)cc1`, the growth inhibition is 5% (inactive) and 6% (inactive) and 2% (inactive).

Take `O=C(O)/C=C\C(=O)NNc1ccc(Br)cc1`: the growth inhibition is 27% (inactive).

On to `S=c1[nH]nc(Cc2ccccc2)c(=S)[nH]1`, for which the growth inhibition is 53% (inactive).

Regarding `COc1ccc2nc3cccc([N+](=O)[O-])c3c(NCCCO)c2c1`, the growth inhibition is 97% (active).

Take `CCN(CC)CCSc1c2ccccc2nc2cc(NCC(=O)Nc3ccccc3-c3ccccc3NC(=O)CNc3ccc4c(SCCN(CC)CC)c5ccccc5nc4c3)ccc12`: the growth inhibition was 42% (inactive).

Regarding `Cc1ccc(N(C=O)c2c([N+](=O)[O-])cc([N+](=O)[O-])c3c2=[N+]([O-])CN=3)cc1`, the growth inhibition was 12% (inactive).

For the compound `Nc1ccccc1SSc1ccccc1N`, the growth inhibition is 80% (active) and 17% (inactive) and 46% (inactive).

Turning to `COc1ccc(C(=O)OCCc2ccccc2)cc1`, the growth inhibition is 10% (inactive).

In the case of `COc1ccc(C(=O)NCCN(C)C)c2nc3ccccc3cc12`, the growth inhibition was 19% (inactive).

Take `NCC(O)CSCc1ccc(Cl)cc1` (stereo unspecified): the growth inhibition is -5% (inactive).

Regarding `O=c1[nH]c(=O)n(CCCO)cc1F`, the growth inhibition is 47% (inactive).

In the case of `CCCCCCCCCCCC[N+](C)(C)C`, the growth inhibition was -4% (inactive) and -5% (inactive) and 4% (inactive).

For the compound `COc1ccc(/C(=N/O)c2ccccc2C2=Nc3ccccc3C(NCc3ccccc3)O2)cc1C` (stereo unspecified), the growth inhibition was 2% (inactive).

For `CCCC(=O)OC(OC(=O)CCC)c1ccc([N+](=O)[O-])o1`, the growth inhibition was 22% (inactive).

Regarding `O=C(/C(=C/c1ccccc1)CBr)c1ccccc1`, the growth inhibition was 68% (inactive).

On to `O=C(Cc1ccccc1F)NC1=C(Cl)C(=O)c2ccccc2C1=O`, for which the growth inhibition is 20% (inactive).

On to `Cc1cccc(N2CCN(C(=O)/C(=C/c3ccccc3)NC(=O)c3ccccc3)CC2)c1`, for which the growth inhibition is 1% (inactive).

On to `OCC(O)C(O)C(O)C(O)c1nc2ccccc2[nH]1` (stereo unspecified), for which the growth inhibition was -1% (inactive) and -11% (inactive).

For the compound `c1cc(Nc2ccc3c(c2)OCO3)c2cc(C3CCCCC3)ccc2n1`, the growth inhibition is 7% (inactive).

For `Cc1ccc2nc(N/N=C/c3ccc(C)s3)cc(C)c2c1`, the growth inhibition was 31% (inactive).

Consider `COc1cc(NCCCCCNC(C)C)c2ncccc2c1Cl`, for which the growth inhibition was 5% (inactive).

For `COc1cccc2c1C(=O)c1c(O)c3c(c(O)c1C2=O)CC(O)(C(=O)CO)CC3OC1CC(N)C(O)C(C)O1` (stereo unspecified), the growth inhibition was -5% (inactive) and 20% (inactive) and 42% (inactive).

In the case of `COc1ccc2cc(CN3CCC(C4CCN(Cc5ccc6cc(OC)ccc6c5)CC4)CC3)ccc2c1`, the growth inhibition is -8% (inactive).

For the compound `CC(=O)O/N=C/c1c2ccccc2cc2ccccc12`, the growth inhibition is 80% (active).

Regarding `CC[C@@]1(OC(=O)CN(C)C)C(=O)OCc2c1cc1n(c2=O)Cc2cc3ccccc3nc2-1`, the growth inhibition is 36% (inactive).

`CC1(C)CC(=O)C(C(CC(c2ccccc2)c2cc3c(cc2O)OCO3)C2=C(O)CC(C)(C)CC2=O)=C(O)C1` (stereo unspecified): the growth inhibition is 3% (inactive).

With `CCCCCCC(CCl)c1sc(-c2csc(CCNC(=O)OC(C)(C)C)n2)nc1C(=O)OC` (stereo unspecified), the growth inhibition was -15% (inactive).

On to `CCOC(=O)C1=C(C)NC(C)=C(C(=O)OCC)C1c1cccc([N+](=O)[O-])c1`, for which the growth inhibition is 30% (inactive).

For the compound `COc1nc(N)c(N=CC(OC(C)=O)C(OC(C)=O)C(COC(C)=O)OC(C)=O)c(=O)n1C` (stereo unspecified), the growth inhibition is -3% (inactive) and -20% (inactive) and -25% (inactive).

With `Cc1ccc2c(/C=C/c3ccc(N(C)C)cc3)ccnc2c1C`, the growth inhibition was 1% (inactive).

For `Cc1cc(SC#N)ccc1O`, the growth inhibition was 9% (inactive) and -4% (inactive) and 1% (inactive).

Consider `O=C1C(Br)=CC(Br)(Br)C=C1Br`, for which the growth inhibition was 100% (active).

The record behind these values is PubChem BioAssay (NCI).
